From the supplement of paper PMC12494721
Structures can show the parent of a compound that is named as a salt.

How the values were obtained:
Conditions in all cases: incubation time: 27 h, anaerobic, 37 °C;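 for the amine columns active = adjusted P below 0.05 in both replicates with a change the same way and a mean fold change under 0.8 or over 1.25; inactive = the rest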
[1] = test system: Clostridium sporogenes DSM 1664; assay: growth (OD595) fold change vs plate DMSO controls (fold change (ratio)); higher = more growth
In short: (§1)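 Growth is calculated as fold change against the median of the DMSO control wells on each plate. Readings at 595 nm from anaerobic mGAM cultures (96-well, 27 h, 37 °C) were blank-subtracted, background-corrected with 20 µM compound solutions in water, and converted to OD by a calibration factor of 5. Fold changes above 1.5 were recorded as NA, and results are means of 2 biological replicates.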

Escherichia coli IAI1 [2] = assay: as above
In short: as §1

[3] = test system: Klebsiella aerogenes DSM 30053; assay: as above
In short: as §1

[4] = test system: Ruminococcus gnavus DSM 108212; assay: as above
In short: as §1

[5] = test system: Klebsiella aerogenes DSM 30053; assay: fold change of Histamine concentration vs plate DMSO controls (fold change (ratio)); higher = more amine produced, active = hit call of the paper (significant change in both replicates, either direction)
In short: (§2)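 Using LC–triple-quadrupole MS with dynamic MRM, amines were quantified against external calibration curves and corrected for drift within each batch. Samples were whole anaerobic mGAM cultures of four gut strains, grown 27 h at 37 °C from OD 0.1 before 1:1 dilution, extracted with cold acetonitrile/methanol containing 0.1% formic acid and centrifuged. Compounds were present at 20 µM final (sweeteners at 50 µM final). The numbers are fold changes versus plate DMSO controls, each the mean of 2 biological replicates.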

[6] = test system: Clostridium sporogenes DSM 1664; assay: fold change of Tryptamine concentration vs plate DMSO controls (fold change (ratio)); higher = more amine produced, active = hit call of the paper (significant change in both replicates, either direction)
In short: as §2

[7] = test system: Ruminococcus gnavus DSM 108212; assay: as above
In short: as §2

Escherichia coli IAI1 [8] = assay: fold change of Putrescine concentration vs plate DMSO controls (fold change (ratio)); higher = more amine produced, active = hit call of the paper (significant change in both replicates, either direction)
In short: as §2

[9] = test system: Klebsiella aerogenes DSM 30053; assay: as above
In short: as §2

Escherichia coli IAI1 [10] = assay: fold change of Cadaverine concentration vs plate DMSO controls (fold change (ratio)); higher = more amine produced, active = hit call of the paper (significant change in both replicates, either direction)
In short: as §2

[11] = test system: Klebsiella aerogenes DSM 30053; assay: as above
In short: as §2

[12] = test system: Ruminococcus gnavus DSM 108212; assay: fold change of 2-Phenylethylamine concentration vs plate DMSO controls (fold change (ratio)); higher = more amine produced, active = hit call of the paper (significant change in both replicates, either direction)
In short: as §2

SMILES	growth [1]	growth (Escherichia coli IAI1 [2])	growth [3]	growth [4]	fold change of Histamine concentration [5]	fold change of Tryptamine concentration [6]	fold change of Tryptamine concentration [7]	fold change of Putrescine concentration (Escherichia coli IAI1 [8])	fold change of Putrescine concentration [9]	fold change of Cadaverine concentration (Escherichia coli IAI1 [10])	fold change of Cadaverine concentration [11]	fold change of 2-Phenylethylamine concentration [12]
Cc1nc2ccccc2n1Cc1ccc(Cl)cc1 [Chlormidazole] (20 µM)	0.927	0.947	0.963	0.899	1.06 (inactive)	1 (inactive)	0.899 (inactive)	0.947 (inactive)	0.978 (inactive)	0.982 (inactive)	0.989 (inactive)	0.854 (inactive)
COc1ccc(C(=O)NCc2ccc(OCCN(C)C)cc2)cc1OC [Itopride] (20 µM)	1.15	1.1	1.08	1.2	0.925 (inactive)	1.05 (inactive)	1.04 (inactive)	1.09 (inactive)	0.98 (inactive)	0.942 (inactive)	1.06 (inactive)	1.04 (inactive)
CCCC(=O)Nc1ncnc2c1ncn2[C@@H]1O[C@@H]2COP(=O)(O)O[C@H]2[C@H]1OC(=O)CCC [Bucladesine sodium salt] (20 µM)	0.934	1.16	1.04	0.964	0.931 (inactive)	0.976 (inactive)	0.984 (inactive)	1.06 (inactive)	0.983 (inactive)	1 (inactive)	1.01 (inactive)	0.975 (inactive)
CN1CCN(CCCN2c3ccccc3Sc3ccc(C(F)(F)F)cc32)CC1 [Trifluoperazine dihydrochloride] (20 µM)	1.25	1.08	1.05	0.968	0.886 (inactive)	1.06 (inactive)	0.93 (inactive)	1.04 (inactive)	0.955 (inactive)	1.05 (inactive)	1.03 (inactive)	0.964 (inactive)
CCCCOc1ccc(OCCCN2CCOCC2)cc1 [Pramoxine hydrochloride] (20 µM)	1.11	0.971	1.17	0.899	0.904 (inactive)	1.06 (inactive)	1.01 (inactive)	0.96 (inactive)	0.976 (inactive)	0.97 (inactive)	1.02 (inactive)	1.07 (inactive)
CS(=O)(=O)c1ccc([C@@H](O)[C@@H](CF)NC(=O)C(Cl)Cl)cc1 [Florfenicol] (20 µM)	0	0.0375	0.0697	0.306	0.0871 (active)	0.0346 (active)	0.122 (active)	0.217 (active)	0.459 (inactive)	0.177 (active)	0.508 (inactive)	0.143 (active)
C=CCOc1ccc(CC(=O)O)cc1Cl [Alclofenac] (20 µM)	0.943	1.06	0.98	1	0.998 (inactive)	1.05 (inactive)	1.05 (inactive)	1.02 (inactive)	0.974 (inactive)	0.97 (inactive)	0.991 (inactive)	1.09 (inactive)
CCCc1nc(C)c2c(=O)nc(-c3cc(S(=O)(=O)N4CCN(CC)CC4)ccc3OCC)[nH]n12 [Vardenafil] (20 µM)	1.15	0.975	1.01	1.27	1.03 (inactive)	0.992 (inactive)	1.05 (inactive)	1.01 (inactive)	1.01 (inactive)	1.02 (inactive)	1.01 (inactive)	1.07 (inactive)
CC(C)=C/C(C)=N/Nc1nncc2ccccc12 [Budralazine] (20 µM)	1.12	1.05	0.989	0.98	1.03 (inactive)	0.98 (inactive)	0.994 (inactive)	0.992 (inactive)	1.02 (inactive)	0.963 (inactive)	1 (inactive)	0.969 (inactive)
COc1cc([C@@H]2c3cc4c(cc3[C@@H](O[C@@H]3O[C@@H]5CO[C@@H](C)O[C@H]5[C@H](O)[C@H]3O)[C@H]3COC(=O)[C@H]23)OCO4)cc(OC)c1O [Etoposide] (20 µM)	0.285	1.05	1.2	0.101	0.858 (inactive)	0.403 (active)	0.248 (active)	1.08 (inactive)	0.982 (inactive)	0.966 (inactive)	1.03 (inactive)	0.236 (active)
COc1nc(N)nc2c1ncn2[C@@H]1O[C@H](CO)[C@@H](O)[C@@H]1O [Nelarabine] (20 µM)	1.13	0.973	0.999	0.914	1.08 (inactive)	0.945 (inactive)	1.03 (inactive)	1.01 (inactive)	1.01 (inactive)	0.989 (inactive)	0.978 (inactive)	1.03 (inactive)
NC(=O)c1cnccn1 [Pyrazinamide] (20 µM)	0.992	1.04	1	1.12	0.957 (inactive)	1.04 (inactive)	0.958 (inactive)	1.01 (inactive)	1 (inactive)	0.98 (inactive)	1.01 (inactive)	0.906 (inactive)
COc1c(O)cc2c(c1O)[C@@H]1O[C@H](CO)[C@@H](O)[C@H](O)[C@H]1OC2=O [Bergenin] (20 µM)	0.966	1.05	1.11	1.05	0.891 (inactive)	1.01 (inactive)	1.06 (inactive)	0.97 (inactive)	0.997 (inactive)	0.93 (inactive)	1.03 (inactive)	1.05 (inactive)
CN(C)CCCN1c2ccccc2[S+]([O-])c2ccc(Cl)cc21 (stereo not drawn) [Chlorpromazine Sulfoxide] (20 µM)	0.948	0.996	0.985	1.03	1.04 (inactive)	1.06 (inactive)	1.04 (inactive)	0.993 (inactive)	0.996 (inactive)	1.01 (inactive)	0.977 (inactive)	1.1 (inactive)
CC(C)(C)NC[C@@H](O)COc1cccc2c1CCCC2=O [(+) Levobunolol hydrochloride] (20 µM)	1.08	0.974	1.11	0.903	0.936 (inactive)	1.05 (inactive)	1.04 (inactive)	1.04 (inactive)	0.985 (inactive)	0.994 (inactive)	0.999 (inactive)	1.02 (inactive)
O=c1[nH]cnc2c1ncn2[C@H]1CC[C@@H](CO)O1 [Didanosine] (20 µM)	1.07	1.03	1.03	1.08	0.958 (inactive)	0.992 (inactive)	1.15 (inactive)	1.14 (inactive)	1.08 (inactive)	1.69 (active)	1.03 (inactive)	1.16 (inactive)
CN1CCCCC1CCN1c2ccccc2Sc2ccc([S+](C)[O-])cc21 (stereo not drawn) [Mesoridazine besylate] (20 µM)	1.12	0.991	0.974	0.756	1.1 (inactive)	0.992 (inactive)	1.02 (inactive)	1 (inactive)	1.02 (inactive)	1.01 (inactive)	0.978 (inactive)	0.987 (inactive)
Cn1c(=O)c2c(ncn2CCO)n(C)c1=O [Etofylline] (20 µM)	0.922	1.01	1.01	1.04	0.983 (inactive)	0.964 (inactive)	0.853 (inactive)	1.01 (inactive)	0.997 (inactive)	1.03 (inactive)	1 (inactive)	0.839 (inactive)
O=C(C1CCCCC1)N1CC(=O)N2CCc3ccccc3C2C1 (stereo not drawn) [Praziquantel] (20 µM)	1.01	0.975	0.99	0.82	1.06 (inactive)	0.989 (inactive)	1.03 (inactive)	0.947 (inactive)	1.02 (inactive)	1.02 (inactive)	0.978 (inactive)	0.992 (inactive)
O=C1NCCN1c1ncc([N+](=O)[O-])s1 [Niridazole] (20 µM)	0.0129	1.09	0.756	0.0406	1.11 (inactive)	0.0363 (active)	0.0455 (active)	1.44 (inactive)	1.03 (inactive)	1.97 (active)	1.02 (inactive)	0.0533 (active)
Cc1cnc(C(=O)NCCc2ccc(S(=O)(=O)NC(=O)NC3CCCCC3)cc2)cn1 [Glipizide] (20 µM)	1.11	0.966	1.04	1.08	0.94 (inactive)	1.01 (inactive)	0.99 (inactive)	0.989 (inactive)	0.998 (inactive)	0.973 (inactive)	1 (inactive)	1.03 (inactive)
CN[C@@H]1[C@H](O[C@H]2[C@H](O[C@H]3[C@H](O)[C@@H](O)[C@H](NC(=N)N)[C@@H](O)[C@@H]3NC(=N)N)O[C@@H](C)[C@]2(O)CO)O[C@@H](CO)[C@H](O)[C@H]1O [Dihydrostreptomycin sulfate] (20 µM)	1.08	0.98	0.92	0.933	0.704 (inactive)	1.25 (inactive)	0.984 (inactive)	0.958 (inactive)	0.922 (inactive)	1.01 (inactive)	0.993 (inactive)	0.991 (inactive)
NCc1ccccc1CC(=O)N[C@@H]1C(=O)N2C(C(=O)O)=C(CSc3nnnn3CC(=O)O)CS[C@H]12 [Ceforanide] (20 µM)	0	1.11	1.08	0.307	0.726 (inactive)	0.0212 (active)	0.0541 (active)	1.91 (active)	1.09 (inactive)	1.95 (active)	1.07 (inactive)	0.0519 (active)
CC(C)c1c(C(=O)Nc2ccccc2)c(-c2ccccc2)c(-c2ccc(F)cc2)n1CC[C@@H](O)C[C@@H](O)CC(=O)O [Atorvastatin] (20 µM)	1.02	1.03	1	1.28	1.15 (inactive)	1.01 (inactive)	1 (inactive)	1.01 (inactive)	1.02 (inactive)	0.984 (inactive)	0.998 (inactive)	1.02 (inactive)
